Measurements taken from PubChem BioAssay (Tox21).
Inconclusive results are not listed. Activity calls are given as the source filed them. Unless noted, calls come from the whole dose curve; as a rule, active = well fitted curve in the direction sought with a large enough effect in the repeat runs; inconclusive = weak or mixed curves; inactive = no such curve, though single readings can be large; an effect the other way counts as inactive or inconclusive.

Tests used:
[1] = qHTS assay for small molecules that induce genotoxicity in human embryonic kidney cells expressing luciferase-tagged ATAD5 (AID 651632); note: nearly all actives have a fitted effect of over 15% in size
How it was run: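 Luminescence read-out: after 16 hr compound exposure at 37C, ATAD5-luciferase HEK293T cells received Amplite, 30 min RT, then CCD imaging. A rise in signal marks genotoxic stress.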

[2] = qHTS assay for small molecule agonists of the p53 signaling pathway - cell viability (AID 651633; calls by dose curve;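 note: p53RE-bla HCT reporter cells with a stable beta-lactamase p53 reporter; series mostly up to about 83 µM; nearly all actives have a fitted effect of over 30% in size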)
How it was run: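 Viability counter-read: CellTiter-Glo luminescence (30 min, room temperature) in the same p53RE-bla plates. These plates had been exposed to compounds for 16 h at 37 C.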

[3] = qHTS assay for small molecules that induce genotoxicity in human embryonic kidney cells expressing luciferase-tagged ATAD5 - cell viability (AID 651634; calls by dose curve; note: nearly all actives have a fitted effect of over 25% in size)
How it was run: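 HEK293T ATAD5-luc cells, 2,000/well; compound 15.5 hr, 37C/5% CO2; CellTiter-Fluor 30 min, 37C; fluorescence read.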

[4] = qHTS assay for small molecule disruptors of the mitochondrial membrane potential - cell viability (AID 720634; calls by dose curve;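 note: human HepG2 liver cancer cells; series mostly up to about 83 µM; nearly all actives have a fitted effect of over 20% in size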)
How it was run: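 Luminescence from CellTiter-Glo (ATP content) gave viability in HepG2 cells, read in the same wells as the MMP dye assay after 1 hr compound exposure at 37 C.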

[5] = qHTS assay for small molecule disruptors of the mitochondrial membrane potential (AID 720635); note: potency is the fitted concentration of half-maximal effect
How it was run: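 Mitochondrial membrane potential tracked with Mito-MPS dye, red aggregates (ex 540/em 590 nm) against green monomers (ex 490/em 535 nm). Compound treatment 1 hr at 37C, dye 30 min in HepG2.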

[6] = qHTS assay to test for compound auto fluorescence at 590 nm (red) in HepG2 cells (AID 720674)
How it was run: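 1 hr compound incubation on HepG2 cells, 37 C, 5% CO2; plate read ex 540 nm / em 590 nm; intensities reported as Rose Bengal sodium equivalents.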

[7] = qHTS assay to test for compound auto fluorescence at 460 nm (blue) in HEK293 cells (AID 720678)
How it was run: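 Auto fluorescence in the blue band was quantified as triamterene equivalency. HEK293 cells were seeded at 2,000/well, dosed after a 4-5 hr attachment, and kept overnight at 37C before the 405/460 nm reading.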

[8] = qHTS assay to test for compound auto fluorescence at 590 nm (red) in HEK293 cells (AID 720679)
How it was run: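 Autofluorescence equivalency to Rose Bengal sodium, 540/590nm, in HEK293 cells exposed overnight to 23 nL compound per well.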

[9] = qHTS assay to test for compound auto fluorescence at 535 nm (green) in HEK293 cells (AID 720680)
[10] = qHTS assay to test for compound auto fluorescence at 460 nm (blue) in HEK293 cell free culture (AID 720681)
How it was run: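 Blue fluorescence (Ex 405/Em 460 nm, triamterene-equivalent) was read immediately after pin transfer of compound or DMSO into medium (DMEM, 10% FBS) without cells.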

[11] = qHTS assay to test for compound auto fluorescence at 535 nm (green) in HEK293 cell free culture (AID 720682)
How it was run: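 Measurement is a direct plate read of green fluorescence (485 nm in, 535 nm out) after compound addition to serum-supplemented DMEM lacking cells, with fluorescein used to express intensities.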

[12] = qHTS assay to test for compound auto fluorescence at 590 nm (red) in HEK293 cell free culture (AID 720683)
How it was run: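 Red-channel autofluorescence of compounds in culture medium (DMEM, 10% FBS), no cells, measured at 540/590 nm. Rose Bengal sodium is the reference fluorophore for equivalence.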

[13] = qHTS assay to test for compound auto fluorescence at 590 nm (red) in HepG2 cell free culture (AID 720684)
How it was run: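 No cells present: MEM + 10% FBS only. Compound pinned in, red label read (540/590 nm). Activity = fluorescence equivalent to Rose Bengal sodium.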

[14] = qHTS assay to test for compound auto fluorescence at 460 nm (blue) in HepG2 cell free culture (AID 720685)
How it was run: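 Cell-free plates of MEM plus 10% FBS received 23 nL compound or DMSO vehicle; blue-channel (405/460 nm) intensity scored against triamterene as reference fluorophore.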

[15] = qHTS assay to test for compound auto fluorescence at 535 nm (green) in HepG2 cell free culture (AID 720686)
[16] = qHTS assay to test for compound auto fluorescence at 460 nm (blue) in HepG2 cells (AID 720687)
How it was run: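 Blue-channel autofluorescence (Ex/Em 405/460 nm, triamterene-equivalent) was measured after 1 hr compound exposure at 37 C, 5% CO2. Cells were HepG2, plated overnight at 37 C in MEM plus 10% FBS.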

[17] = molecular target: Glucocorticoid receptor (Homo sapiens) (UniProt P04150); experiment: qHTS assay to identify small molecule agonists of the glucocorticoid receptor (GR) signaling pathway (AID 720691; active = well fitted activation curve with a large enough effect in the signal ratio in the repeat runs, not every such curve was filed as active; the % refers to the signal ratio)
Glucocorticoid receptor (Homo sapiens), sequence (P04150 whole entry, looked up): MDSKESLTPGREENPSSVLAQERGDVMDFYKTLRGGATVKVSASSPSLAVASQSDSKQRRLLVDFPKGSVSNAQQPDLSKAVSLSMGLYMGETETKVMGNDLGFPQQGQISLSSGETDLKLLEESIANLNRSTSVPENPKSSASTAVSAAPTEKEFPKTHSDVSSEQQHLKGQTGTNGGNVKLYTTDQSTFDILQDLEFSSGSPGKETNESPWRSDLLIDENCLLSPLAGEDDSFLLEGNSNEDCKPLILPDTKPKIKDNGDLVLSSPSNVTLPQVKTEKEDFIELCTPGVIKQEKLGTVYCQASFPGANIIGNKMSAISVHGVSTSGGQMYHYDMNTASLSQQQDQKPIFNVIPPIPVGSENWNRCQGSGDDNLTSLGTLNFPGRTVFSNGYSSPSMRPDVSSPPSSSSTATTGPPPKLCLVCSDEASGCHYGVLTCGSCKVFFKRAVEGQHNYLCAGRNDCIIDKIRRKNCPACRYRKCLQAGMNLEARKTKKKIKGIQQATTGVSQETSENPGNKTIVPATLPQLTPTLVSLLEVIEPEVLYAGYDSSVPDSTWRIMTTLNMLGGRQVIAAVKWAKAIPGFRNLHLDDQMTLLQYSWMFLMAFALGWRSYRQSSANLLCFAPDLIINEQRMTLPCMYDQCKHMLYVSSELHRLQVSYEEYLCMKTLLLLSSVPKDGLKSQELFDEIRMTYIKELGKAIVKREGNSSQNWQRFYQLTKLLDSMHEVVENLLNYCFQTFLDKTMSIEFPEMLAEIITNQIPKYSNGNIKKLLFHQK
How it was run: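 HeLa GR-bla reporter line; cells pre-incubated 4 h, compound in DMSO 18 h at 37 C; LiveBLAzer B/G FRET substrate 2 h RT; fluorescence intensity read-out.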

[18] = molecular target: Glucocorticoid receptor (Homo sapiens) (UniProt P04150); experiment: qHTS assay to identify small molecule antagonists of the glucocorticoid receptor (GR) signaling pathway (AID 720692; active = well fitted inhibition curve with a large enough effect in the signal ratio in the repeat runs, not every such curve was filed as active; the % refers to the signal ratio)
How it was run: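 Read-out: beta-lactamase FRET substrate fluorescence, 2 h at room temperature, in HeLa cells stably carrying a GRE-driven bla reporter. Compounds were co-incubated with 5 nM dexamethasone agonist (final) for 18 h at 37 C.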

[19] = qHTS assay to test for compound auto fluorescence at 535 nm (green) in HepG2 cells (AID 720675)
% is set by controls: 0 for no effect and ±100 for the full control effect.

Nc1[nH]c(=O)ncc1F
inactive: Potency [1] | Potency [2] | Potency [3] | Potency [4] | Potency [5] | fluorescence, relative to Rose Bengal [6] -0.615% [at 18.6 µM] | fluorescence, % of triamterene [7] 0.082% [at 18.6 µM] | fluorescence, % of fluorescent control [8] 0.0902% [at 18.6 µM] | fluorescence, % of fluorescein [9] 0.0412% [at 18.6 µM] | fluorescence, % of fluorescent control [10] 0.0652% [at 18.6 µM] | activity change [11] 0.004% [at 18.6 µM] | fluorescence, % of fluorescent control [12] -0.113% [at 18.6 µM] | fluorescence, % of Rose Bengal [13] 0.311% [at 18.6 µM] | fluorescence, % of fluorescent control [14] -0.0064% [at 18.6 µM] | fluorescence, % of fluorescein control [15] 0.186% [at 18.6 µM] | fluorescence, % of fluorescent control [16] 0.0009% [at 18.6 µM] | Potency [17] | Potency [18]

NCC[C@H](O)C(=O)N[C@@H]1C[C@H](N)[C@@H](O[C@H]2O[C@H](CN)[C@@H](O)[C@H](O)[C@H]2O)[C@H](O)[C@H]1O[C@H]1O[C@H](CO)[C@@H](O)[C@H](N)[C@H]1O
inactive: Potency [1] | Potency [2] | Potency [3] | Potency [4] | Potency [5] | outcome [6] | outcome [19] | Potency [7] | outcome [8] | outcome [9] | Potency [10] | outcome [11] | outcome [12] | outcome [13] | Potency [14] | outcome [15] | Potency [16] | Potency [17] | Potency [18]

Cc1ccccc1Br
inactive: Potency [1] | Potency [2] | Potency [3] | Potency [4] | outcome [6] | outcome [19] | Potency [7] | outcome [8] | outcome [9] | Potency [10] | outcome [11] | outcome [12] | outcome [13] | Potency [14] | outcome [15] | Potency [16]

Cc1ccc(N)cc1[N+](=O)[O-]
inactive: Potency [1] | Potency [2] | Potency [3] | Potency [4] | Potency [5] | outcome [6] | Potency [7] | outcome [8] | outcome [9] | Potency [10] | outcome [11] | outcome [12] | outcome [13] | Potency [14] | outcome [15] | Potency [16] | Potency [17] | Potency [18]

COc1cc(C)cc(O)c1
inactive: Potency [1] | Potency [2] | Potency [3] | Potency [4] | Potency [5] | outcome [6] | outcome [19] | Potency [7] | outcome [8] | outcome [9] | Potency [10] | outcome [11] | outcome [12] | outcome [13] | Potency [14] | outcome [15] | Potency [16] | Potency [17]

CCCOc1ccccc1-c1nc2n[nH]nc2c(=O)[nH]1
inactive: Potency [1] | Potency [2] | Potency [3] | Potency [4] | outcome [6] | outcome [19] | Potency [7] | outcome [8] | outcome [9] | Potency [10] | outcome [11] | outcome [12] | outcome [13] | Potency [14] | outcome [15] | Potency [16] | Potency [17] | Potency [18]

OC/C=C/c1ccccc1
inactive: Potency [1] | Potency [2] | Potency [3] | Potency [4] | outcome [6] | outcome [19] | Potency [7] | outcome [8] | outcome [9] | Potency [10] | outcome [11] | outcome [12] | outcome [13] | Potency [14] | outcome [15] | Potency [16]

C=C(C)[C@@H]1CCC2=CC(=O)C[C@@H](C)[C@]2(C)C1
inactive: Potency [1] | Potency [2] | Potency [3] | Potency [4] | outcome [6] | outcome [19] | Potency [7] | outcome [8] | outcome [9] | Potency [10] | outcome [11] | outcome [12] | outcome [13] | Potency [14] | outcome [15] | Potency [16]

NC(N)=NS(=O)(=O)c1ccc(N)cc1
inactive: Potency [1] | Potency [2] | Potency [3] | Potency [4] | Potency [5] | fluorescence, relative to Rose Bengal [6] -0.133% [at 18.6 µM] | fluorescence, % of fluorescein control [19] 0.0157% [at 18.6 µM] | fluorescence, % of triamterene [7] 0.195% [at 18.6 µM] | fluorescence, % of fluorescent control [8] 0.29% [at 18.6 µM] | fluorescence, % of fluorescein [9] 0.0406% [at 18.6 µM] | fluorescence, % of fluorescent control [10] -0.0354% [at 18.6 µM] | activity change [11] 0.0753% [at 18.6 µM] | fluorescence, % of fluorescent control [12] -0.0082% [at 18.6 µM] | fluorescence, % of Rose Bengal [13] 0.343% [at 18.6 µM] | fluorescence, % of fluorescent control [14] -0.0031% [at 18.6 µM] | fluorescence, % of fluorescein control [15] -0.0207% [at 18.6 µM] | fluorescence, % of fluorescent control [16] -0.0417% [at 18.6 µM] | Potency [17] | Potency [18]

CC(C)(C)C(=O)/C=C/c1ccc(Cl)cc1
inactive: Potency [1] | Potency [2] | Potency [3] | Potency [4] | outcome [6] | outcome [19] | Potency [7] | outcome [8] | outcome [9] | Potency [10] | outcome [11] | outcome [12] | outcome [13] | Potency [14] | outcome [15] | Potency [16] | Potency [17] | Potency [18]

CCCCCCCCCCCCCCC
inactive: Potency [1] | Potency [2] | Potency [3] | Potency [4] | Potency [5] | outcome [6] | Potency [7] | outcome [8] | outcome [9] | Potency [10] | outcome [11] | outcome [12] | outcome [13] | Potency [14] | outcome [15] | Potency [16] | Potency [17] | Potency [18]

CC(C)(O)Cc1ccccc1
inactive: Potency [1] | Potency [2] | Potency [3] | Potency [4] | Potency [5] | outcome [6] | outcome [19] | Potency [7] | outcome [8] | outcome [9] | Potency [10] | outcome [11] | outcome [12] | outcome [13] | Potency [14] | outcome [15] | Potency [16] | Potency [17] | Potency [18]

CC1=CCC2C(C1)C2(C)C (configuration not stated)
inactive: Potency [1] | Potency [2] | Potency [3] | Potency [4] | outcome [6] | outcome [19] | Potency [7] | outcome [8] | outcome [9] | Potency [10] | outcome [11] | outcome [12] | outcome [13] | Potency [14] | outcome [15] | Potency [16] | Potency [17] | Potency [18]
active: Potency [5] 48.6 µM

C=CCOCC(O)CS(=O)(=O)O (configuration not stated)
inactive: Potency [1] | Potency [2] | Potency [3] | Potency [4] | outcome [6] | outcome [19] | Potency [7] | outcome [8] | outcome [9] | Potency [10] | outcome [11] | outcome [12] | outcome [13] | Potency [14] | outcome [15] | Potency [16]

CC1=CC(=O)CCC1
inactive: Potency [1] | Potency [2] | Potency [3] | Potency [4] | Potency [5] | outcome [6] | outcome [19] | Potency [7] | outcome [8] | outcome [9] | Potency [10] | outcome [11] | outcome [12] | outcome [13] | Potency [14] | outcome [15] | Potency [16] | Potency [17] | Potency [18]
